One may read the inhibition as the change of the read-out against control, counted positive when it falls.

Records with an inconclusive call do not appear. Activity calls are given as the source filed them.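 How the source made its calls, unless noted: active means inhibition above the screen-wide mean plus 3 SD, about 51%; inactive means the rest.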

A short description of assay [1]: yeast TOR pathway RPL19A-GFP modulators, primary screen, cell-based, S. cerevisiae, multiplex flow cytometry (AID 1862; in the data active means percent of DMSO control GFP below about 86%;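 further: lower values mimic rapamycin by blocking the RPL19A rise seen in DMSO cells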). The settings on record: S. cerevisiae RPL19A-GFP strain, flow cytometry fluorescence, 3 h; at 10 µM; stronger effect = lower value. (Flow cytometry measures light scatter and fluorescence of single cells or particles in a stream.)
Assay [2] is described as follows: modulators of MEP2-GFP levels in yeast, primary screen, S. cerevisiae, multiplex flow cytometry (AID 1867;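 active means GFP response, as percent of the DMSO control, above the screen-wide mean plus 3 SD, about 139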;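 further: median GFP channel fluorescence of barcode-gated MEP2-GFP cells measured by flow cytometry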). The settings on record: S. cerevisiae MEP2-GFP strain, 3 h, at 10 µM, stronger effect = higher value, 100% means same as DMSO wells.
The nature of assay [3]: modulators of CIT2-GFP expression in yeast, primary screen, S. cerevisiae, GFP fusion, multiplex flow cytometry (AID 1870;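 active means percent response above a set limit, the screen-wide mean plus 3 SD, cut at about 130% in these data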;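 further: barcoded CIT2-GFP strain pooled with four other GFP strains with rapamycin as positive control; median GFP fluorescence per well over plate mean of DMSO wells so 100% = DMSO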). Conditions: 3 h, at 10 µM, stronger effect = higher value.
The nature of assay [4]: modulators of LAP4-GFP expression in yeast, primary screen, S. cerevisiae, multiplex flow cytometry (AID 1873;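 active means GFP signal, as percent of the solvent control, above the screen mean plus 3 SD, about 149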). Conditions: 3 h, at 10 µM, stronger effect = higher value.
A short description of assay [5]: modulators of AGP1-GFP expression in yeast TOR pathway, primary screen, cell-based, multiplex flow cytometry, S. cerevisiae (AID 1887;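 active means GFP signal above the screen-wide mean plus 3 SD, that is over about 124.5% of the solvent control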;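 further: AGP1-GFP fusion strain of S. cerevisiae within a five-strain barcoded multiplex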). Conditions: 3 h, at 10 µM, stronger effect = higher value.
Assay [6] in a line: inhibitors of CD8+ T cell-vesicle binding, pilot screen, LFA-1/ICAM-1 modulator project, MLPCN validation set, flow cytometry (AID 2523;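 active means response below a set limit, under 55% cells CD8-positive and vesicle-bound, and CD8 cells' 90th-percentile brightness under 279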;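 on vesicle binding response: mean PE anti-B7-1 fluorescence of CD8+ cells relative to row control; 100% = QL9-loaded vesicles with DMSO vehicle in the same plate row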). The settings on record: 2C mouse CD8+ T cells, at 7 µM, stronger effect = lower value; double positive events: measured here: CD8+/vesicle+ event percentage.
Assay [7] concerns the target Integrin beta-1 (Homo sapiens) + Integrin alpha-4 (Homo sapiens) (UniProt P13612+P05556). The assay can be described thus: inhibition of HUTS-21 binding to VLA-4, pilot screen, VLA-4 allosteric modulator project, U937 cells, HUTS-21 mAb, flow cytometry, validation set (AID 2674;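 active means inhibition above 50%, about 3 SD of the validation set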;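 further: antibody binding induced by the VLA-4 ligand LDV present at three times its Kd; 0% = LDV ligand with antibody and no compound and 100% = antibody without LDV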). The settings on record: HUTS-21 LIBS mAb binding, at 6.7 µM, stronger effect = higher value, binding induced by LDV ligand.

Assay [8] is described as follows: superoxide lowering in aged yeast cells, pilot screen, validation compound set (AID 2706;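 active means superoxide response below 65% of plate, a cut near 3 SD across the whole screen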;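 further: yeast exposed to compound for one week at 30 degrees C before staining; 100% = mean of all compound wells on the same plate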). Conditions: S. cerevisiae aging, superoxide DHE fluorescence; at 10 µM; stronger effect = lower value.
Assay [9] concerns the target Beta-adrenergic receptor kinase 1 (Homo sapiens) (UniProt P25098). The assay can be described thus: GRK2 binders displacing RNA aptamer, biochemical, validation, human GRK2, bead flow cytometry (AID 488806;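 active means aptamer binding inhibition above 30%, about 3 SD of noise from non-fluorescent compounds; inactive means inhibition at or below 30%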). The settings on record: bead-bound GRK2, FAM-aptamer displacement, at 10 µM, stronger effect = higher value.
Assay [10] has as its target Beta-2 adrenergic receptor (Homo sapiens) (UniProt P07550). The assay is described as follows: beta2AR agonists driving receptor internalization, pilot screen, cell-based, FAP fluorogen, flow cytometry, validation set (AID 504459;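 active means percent response above 42, roughly 3 SD of non-fluorescent test compounds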;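 further: agonist-driven loss of surface beta2AR via internalization measured by FAP dye flow cytometry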). Conditions: Am2.2-beta2AR cells, FAP surface receptor flow cytometry; at 10 µM; stronger effect = higher value.
Assay [11] deals with AP-2 complex subunit beta (Homo sapiens) (UniProt P63010). The assay is described as follows: inhibitors of arrestin peptide binding to AP2, pilot screen, biochemical, validation set, GST-AP2 beads, flow cytometry (AID 504541;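 active means inhibition above 54%, about 3 SD of non-fluorescent compounds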;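 further: AP2 carries R879A mutation and is captured from E. coli lysate; bead-bound FITC arrestin peptide fluorescence measuring arrestin peptide binding to AP2; 0% = DMSO wells and 100% = excess unlabeled arrestin peptide control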). Conditions: FITC arrestin peptide, at 10 µM, stronger effect = higher value, AP2 beta2 appendage fragment, R879A mutant.
Chain of AP-2 complex subunit beta (Homo sapiens) (P63010 whole entry, looked up, the tested form may be a part, one chain of several): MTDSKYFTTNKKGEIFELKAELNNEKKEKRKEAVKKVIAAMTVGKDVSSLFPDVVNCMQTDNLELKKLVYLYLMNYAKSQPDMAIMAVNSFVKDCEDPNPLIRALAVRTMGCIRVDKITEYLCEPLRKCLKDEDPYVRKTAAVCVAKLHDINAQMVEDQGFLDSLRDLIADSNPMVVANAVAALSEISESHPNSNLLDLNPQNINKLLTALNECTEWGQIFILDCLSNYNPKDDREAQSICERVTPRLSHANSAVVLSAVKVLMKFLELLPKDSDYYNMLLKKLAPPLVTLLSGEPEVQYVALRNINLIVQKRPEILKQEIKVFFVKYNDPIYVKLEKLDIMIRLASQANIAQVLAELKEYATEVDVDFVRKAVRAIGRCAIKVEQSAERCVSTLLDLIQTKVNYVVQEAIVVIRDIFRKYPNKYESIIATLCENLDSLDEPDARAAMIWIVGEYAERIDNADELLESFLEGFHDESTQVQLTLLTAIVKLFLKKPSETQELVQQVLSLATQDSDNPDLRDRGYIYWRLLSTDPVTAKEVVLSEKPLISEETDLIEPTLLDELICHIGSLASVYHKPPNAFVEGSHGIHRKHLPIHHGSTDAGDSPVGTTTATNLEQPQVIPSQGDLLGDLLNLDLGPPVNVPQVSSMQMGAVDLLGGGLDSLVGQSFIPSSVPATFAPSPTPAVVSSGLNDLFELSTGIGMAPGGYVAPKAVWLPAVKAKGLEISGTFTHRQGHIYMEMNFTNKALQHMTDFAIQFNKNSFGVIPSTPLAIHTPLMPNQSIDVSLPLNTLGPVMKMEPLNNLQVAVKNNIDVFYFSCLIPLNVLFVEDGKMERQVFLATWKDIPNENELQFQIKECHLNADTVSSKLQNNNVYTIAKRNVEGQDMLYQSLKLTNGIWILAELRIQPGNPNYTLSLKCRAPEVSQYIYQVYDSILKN
The nature of assay [12]: yeast V-ATPase proton transport modulators, S. cerevisiae, pHLuorin, HTS validation (AID 504600; in the data active means response above about 15%;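 further: plate controls were DMSO for no effect and reference compound for full effect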). The settings on record: S. cerevisiae pHLuorin cytosolic pH, at 10 µM, stronger effect = higher value.
Assay [13] deals with anti-desmoglein-3 scFv antibody binding to human DSG3. The assay is described as follows: inhibitors of anti-DSG3 scFv binding to DSG3, pilot screen, biochemical, validation compound set, bead-based, flow cytometry (AID 588368;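 active means binding below the plate cutoff, the plate median minus 3 SD, with a reading above zero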;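 further: signal is the median channel fluorescence of bead-bound GFP antibody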). Conditions: Protein G beads, DSG3-Fc, scFv-GFP binding, at 10 µM, stronger effect = lower value.
Assay [14] can be described thus: inhibitors of fungal efflux pumps CDR1, CDR2, MDR1, pilot screen, validation compound set, multiplex, phenotypic (AID 588506;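 active means efflux inhibition above 0.42, the validation set average plus 4 SD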;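 further: Nile Red retained in cells so higher fluorescence means more efflux inhibition; 0 = negative control wells and 1 = enniatin B 25 µM full block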). The settings on record: S. cerevisiae pump-expressing triplex, Nile Red efflux flow cytometry; at 10 µM; stronger effect = higher value; the pumps come from Candida albicans.
In assay [15] the target is ATP-binding cassette sub-family B member 6 (Homo sapiens) (UniProt Q9NP58). The assay can be described thus: ABCB6 transporter inhibitors, pilot screen, K562-ABCB6 cells, flow cytometry, validation set (AID 588550).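 Further: 0% = DMSO wells and 100% = benzethonium chloride 70 µM positive control.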 Conditions: K562-ABCB6 porphyrin accumulation, 1 h, at 10 µM, stronger effect = higher value.
Chain of ATP-binding cassette sub-family B member 6 (Homo sapiens) (Q9NP58 whole entry, looked up): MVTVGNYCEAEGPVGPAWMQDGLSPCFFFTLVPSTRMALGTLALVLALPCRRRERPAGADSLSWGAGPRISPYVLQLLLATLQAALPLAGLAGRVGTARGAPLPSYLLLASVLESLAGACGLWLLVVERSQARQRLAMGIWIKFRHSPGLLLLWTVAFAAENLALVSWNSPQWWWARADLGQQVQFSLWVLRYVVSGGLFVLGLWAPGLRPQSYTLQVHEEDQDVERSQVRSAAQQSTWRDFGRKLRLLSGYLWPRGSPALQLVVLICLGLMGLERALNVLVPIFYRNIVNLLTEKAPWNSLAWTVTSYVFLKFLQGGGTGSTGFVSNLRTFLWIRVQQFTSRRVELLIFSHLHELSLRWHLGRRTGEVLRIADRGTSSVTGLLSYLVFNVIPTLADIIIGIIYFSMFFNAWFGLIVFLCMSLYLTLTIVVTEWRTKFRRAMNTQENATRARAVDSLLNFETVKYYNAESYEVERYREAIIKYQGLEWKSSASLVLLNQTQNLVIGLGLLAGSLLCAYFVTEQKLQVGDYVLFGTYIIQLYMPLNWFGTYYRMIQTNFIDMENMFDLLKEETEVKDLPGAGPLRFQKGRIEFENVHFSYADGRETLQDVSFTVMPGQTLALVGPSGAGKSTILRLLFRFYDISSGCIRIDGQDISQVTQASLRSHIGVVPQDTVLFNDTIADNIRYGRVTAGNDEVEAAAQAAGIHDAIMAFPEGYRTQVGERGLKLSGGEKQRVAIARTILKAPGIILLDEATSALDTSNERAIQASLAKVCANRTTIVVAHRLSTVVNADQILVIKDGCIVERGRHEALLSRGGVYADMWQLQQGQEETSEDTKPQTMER
The nature of assay [16]: promoters of myeloid differentiation in arrested cells, primary screen, cell-based, GFP/MAC1 double positive, flow cytometry, validation set (AID 588685;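 active means differentiation response of at least 50%, scaled between solvent and reference control, from cells with both markers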;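 further: compound exposure lasts four days before antibody staining and flow analysis; 0% = DMSO wells and 100% = 5 µM fulvestrant positive control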). The settings on record: ER-HoxA9 marrow cells, stronger effect = higher value, normalized: vehicle 0, fulvestrant 100.

Chain of Integrin beta-1 (Homo sapiens) + Integrin alpha-4 (Homo sapiens) (P05556 whole entry, looked up): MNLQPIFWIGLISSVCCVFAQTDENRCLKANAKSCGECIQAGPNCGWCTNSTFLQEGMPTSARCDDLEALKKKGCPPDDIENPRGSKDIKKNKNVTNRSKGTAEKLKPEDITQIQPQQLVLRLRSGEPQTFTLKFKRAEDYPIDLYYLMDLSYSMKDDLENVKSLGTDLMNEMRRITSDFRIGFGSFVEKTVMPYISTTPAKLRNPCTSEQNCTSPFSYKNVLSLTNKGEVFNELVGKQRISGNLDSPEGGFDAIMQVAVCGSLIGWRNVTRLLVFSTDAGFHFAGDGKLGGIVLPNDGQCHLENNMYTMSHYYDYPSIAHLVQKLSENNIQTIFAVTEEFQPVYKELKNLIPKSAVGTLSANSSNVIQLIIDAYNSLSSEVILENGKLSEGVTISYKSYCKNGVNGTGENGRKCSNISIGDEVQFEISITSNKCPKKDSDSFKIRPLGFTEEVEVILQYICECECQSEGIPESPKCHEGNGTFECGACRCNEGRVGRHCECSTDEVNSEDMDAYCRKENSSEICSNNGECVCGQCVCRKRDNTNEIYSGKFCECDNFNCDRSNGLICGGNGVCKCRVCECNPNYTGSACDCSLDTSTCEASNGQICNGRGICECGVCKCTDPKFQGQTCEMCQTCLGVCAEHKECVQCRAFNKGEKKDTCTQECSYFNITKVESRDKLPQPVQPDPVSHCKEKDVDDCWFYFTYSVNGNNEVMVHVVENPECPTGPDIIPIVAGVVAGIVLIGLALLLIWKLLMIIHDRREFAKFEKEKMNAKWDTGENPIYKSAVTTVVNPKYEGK
Chain of Integrin beta-1 (Homo sapiens) + Integrin alpha-4 (Homo sapiens) (P13612 whole entry, looked up): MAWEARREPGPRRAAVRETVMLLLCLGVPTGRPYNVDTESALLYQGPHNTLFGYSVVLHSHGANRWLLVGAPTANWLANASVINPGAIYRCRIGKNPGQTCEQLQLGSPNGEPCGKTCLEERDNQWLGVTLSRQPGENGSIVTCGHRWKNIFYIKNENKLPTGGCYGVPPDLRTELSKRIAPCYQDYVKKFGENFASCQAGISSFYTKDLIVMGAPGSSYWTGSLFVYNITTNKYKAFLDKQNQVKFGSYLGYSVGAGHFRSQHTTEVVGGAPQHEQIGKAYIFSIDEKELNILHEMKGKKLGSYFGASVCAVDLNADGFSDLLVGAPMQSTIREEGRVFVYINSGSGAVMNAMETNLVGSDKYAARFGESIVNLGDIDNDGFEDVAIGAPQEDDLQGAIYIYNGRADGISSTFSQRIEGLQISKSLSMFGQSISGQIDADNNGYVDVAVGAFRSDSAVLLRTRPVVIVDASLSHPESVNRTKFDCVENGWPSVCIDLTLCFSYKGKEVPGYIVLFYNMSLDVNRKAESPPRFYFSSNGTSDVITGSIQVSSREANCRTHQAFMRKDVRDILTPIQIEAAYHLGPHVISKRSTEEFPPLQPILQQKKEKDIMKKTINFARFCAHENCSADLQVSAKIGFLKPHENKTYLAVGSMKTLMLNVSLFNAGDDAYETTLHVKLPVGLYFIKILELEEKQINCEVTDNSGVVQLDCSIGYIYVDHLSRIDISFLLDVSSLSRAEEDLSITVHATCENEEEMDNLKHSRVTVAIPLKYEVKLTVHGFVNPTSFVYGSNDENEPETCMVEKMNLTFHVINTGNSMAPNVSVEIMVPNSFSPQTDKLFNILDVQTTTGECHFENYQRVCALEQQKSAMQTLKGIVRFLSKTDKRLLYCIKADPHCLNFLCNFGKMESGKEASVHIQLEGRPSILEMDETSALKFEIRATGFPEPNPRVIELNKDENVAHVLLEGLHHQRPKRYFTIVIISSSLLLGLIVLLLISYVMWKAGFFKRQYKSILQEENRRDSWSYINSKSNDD
Chain of Beta-2 adrenergic receptor (Homo sapiens) (P07550 whole entry, looked up): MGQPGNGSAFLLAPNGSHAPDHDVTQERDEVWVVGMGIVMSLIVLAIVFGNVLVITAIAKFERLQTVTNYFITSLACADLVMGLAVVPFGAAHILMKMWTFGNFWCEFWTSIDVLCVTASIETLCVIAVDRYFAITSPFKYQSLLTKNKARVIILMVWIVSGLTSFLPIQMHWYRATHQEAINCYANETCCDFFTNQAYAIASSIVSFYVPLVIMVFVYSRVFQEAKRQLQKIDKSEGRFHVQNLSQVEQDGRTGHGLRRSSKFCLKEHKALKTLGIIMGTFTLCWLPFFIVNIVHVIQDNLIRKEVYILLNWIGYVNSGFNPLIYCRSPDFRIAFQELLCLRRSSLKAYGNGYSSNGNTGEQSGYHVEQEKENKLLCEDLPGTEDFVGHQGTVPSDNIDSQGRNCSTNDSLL
Chain of Beta-adrenergic receptor kinase 1 (Homo sapiens) (P25098 whole entry, looked up): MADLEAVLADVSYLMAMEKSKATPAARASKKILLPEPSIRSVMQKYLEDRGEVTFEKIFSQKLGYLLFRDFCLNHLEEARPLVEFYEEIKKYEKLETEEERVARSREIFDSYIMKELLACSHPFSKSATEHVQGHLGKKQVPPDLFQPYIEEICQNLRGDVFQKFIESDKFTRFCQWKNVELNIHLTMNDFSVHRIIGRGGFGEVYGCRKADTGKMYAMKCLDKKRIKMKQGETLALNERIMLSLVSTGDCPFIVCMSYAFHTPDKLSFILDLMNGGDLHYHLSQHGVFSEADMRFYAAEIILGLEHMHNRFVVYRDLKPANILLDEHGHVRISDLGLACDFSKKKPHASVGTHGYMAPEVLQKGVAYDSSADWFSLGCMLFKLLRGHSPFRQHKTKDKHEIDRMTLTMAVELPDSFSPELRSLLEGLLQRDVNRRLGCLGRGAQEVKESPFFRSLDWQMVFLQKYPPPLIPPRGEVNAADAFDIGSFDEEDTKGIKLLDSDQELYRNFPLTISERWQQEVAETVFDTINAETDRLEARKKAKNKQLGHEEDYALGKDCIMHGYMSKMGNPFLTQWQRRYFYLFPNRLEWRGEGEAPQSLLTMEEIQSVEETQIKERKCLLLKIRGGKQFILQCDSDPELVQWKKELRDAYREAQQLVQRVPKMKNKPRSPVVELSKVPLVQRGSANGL

For the compound `CC(C)(C)N1NC2(CCCCC2)NC1=S`, in assay [1], the percent of DMSO control GFP was 99.8% (inactive). Also, the GFP response vs DMSO in [2] is 113% (inactive); in [4], 80.9% (inactive). Moreover, the percent response of DMSO control in assay [3] is 118% (inactive). In addition, the GFP response, % of DMSO in [5] is 95.2% (inactive). The double positive events in [6] worked out at 53.1%. Besides, in [6], the vesicle binding response is 193% (inactive). Besides, the results for the inhibition in [7], in [11] and in assay [15] were -3.24% (inactive), -12.7% (inactive) and 7% (inactive), respectively. Moreover, in [8], the superoxide response (% of plate) is 125% (inactive). The aptamer binding inhibition in assay [9] was -1% (inactive). Also, the response in [10] is -12.5% (inactive); in assay [12], 0.59% (inactive). The binding (% of control) in assay [13] was 104% (inactive). Further, the efflux inhibition (fraction of control) in [14] is 0.27 (inactive). Moreover, the differentiation response in assay [16] was 1.64% (inactive).

Take `Nc1c(C(=O)c2ccccc2)oc2ccccc12`: the percent of DMSO control GFP in assay [1] was 101% (inactive). In addition, the GFP response vs DMSO in assay [2] is 96.2% (inactive); in assay [4], 93.3% (inactive). The percent response of DMSO control in [3] was 100% (inactive). Moreover, the GFP response, % of DMSO in assay [5] is 74.2% (inactive). In [6], this compound returned a double positive events of 66%. Moreover, the vesicle binding response in [6] is 198% (inactive). The values for the inhibition in assay [7], in assay [11] and in assay [15] were -2.53% (inactive), -8.74% (inactive) and -18% (inactive), respectively. For the same compound, in assay [8], the superoxide response (% of plate) was 89.5% (inactive). The aptamer binding inhibition in assay [9] is -1% (inactive). The response is -9.17% (inactive) in assay [10] and 1.23% (inactive) in [12]. Also, the binding (% of control) in assay [13] is 86.9% (inactive). Further, the efflux inhibition (fraction of control) in [14] was -0.32 (inactive). The differentiation response in assay [16] is 24.7% (inactive).

In the case of `O=C1[C@@H]2[C@H](Cc3ccc(O)cc3)N[C@]3(C(=O)Nc4ccccc43)[C@@H]2C(=O)N1c1ccc(F)cc1`, the percent of DMSO control GFP in assay [1] was 106% (inactive). The GFP response vs DMSO in assay [2] was 103% (inactive); in assay [4], 90.1% (inactive). Further, in assay [3], the percent response of DMSO control is 100% (inactive). Also, the GFP response, % of DMSO in [5] was 91.9% (inactive). The compound further came in with a double positive events in [6] of 61.1%. Besides, the vesicle binding response in assay [6] is 1070% (inactive). Moreover, the inhibition is 14.1% (inactive) in assay [7], 3.35% (inactive) in assay [11] and 0% (inactive) in assay [15]. Further, the superoxide response (% of plate) in [8] is 90% (inactive). Further, in assay [9], the aptamer binding inhibition is 2% (inactive). For the same compound, the figures for the response in [10] and in assay [12] were -3.4% (inactive) and -0.08% (inactive), respectively. Further, in assay [13], the binding (% of control) was 92.2% (inactive). In assay [14], the efflux inhibition (fraction of control) is 0.3 (inactive). Moreover, the differentiation response in assay [16] is 6.11% (inactive).

Regarding `O=C1CC[C@@H](CN(Cc2ccccc2)Cc2cn[nH]c2-c2cc3ccccc3o2)N1`, in [1], the percent of DMSO control GFP was 101% (inactive). In addition, the GFP response vs DMSO is 108% (inactive) in assay [2] and 110% (inactive) in assay [4]. Further, the percent response of DMSO control in [3] is 99.6% (inactive). Further, in assay [5], the GFP response, % of DMSO is 114% (inactive). Further, the double positive events in [6] amounted to 63.1%. Besides, the vesicle binding response in assay [6] was 198% (inactive). Besides, the inhibition in assay [7] was -4.52% (inactive); in assay [11] it was 2.07% (inactive); in assay [15] it was 1% (inactive). The superoxide response (% of plate) in assay [8] is 93.3% (inactive). In addition, in assay [9], the aptamer binding inhibition was 5% (inactive). Also, the response in assay [10] is 40.3% (inactive); in assay [12] it was 3.87% (inactive). In addition, the binding (% of control) in assay [13] is 101% (inactive). In addition, the efflux inhibition (fraction of control) in assay [14] was 0.38 (inactive). For the same compound, the differentiation response in [16] was -7.94% (inactive).
